“And” between values parts separate entries of the source, which are not always exact repeats. Equal entries are not always repeated. Results filed as inconclusive are left out. The source made the active and inactive calls. The call rests on the fitted dose curve; in most records, active means well fitted cell-killing curve with a large enough effect; inconclusive means small, poorly fitted or top-dose-only effect; inactive means flat fitted curve, though single readings scatter.

The target of the first experiment is Nicotinamide N-methyltransferase (Homo sapiens) (UniProt P40261). Kind of experiment: Confirmatory Screen for Target Class Profiling of Small Molecule Inhibitors of Methyltransferases (AID 1745852). To be noted: MTase-Glo luminescence, SAH detection, recombinant enzyme; measured here: NNMT max response; stronger effect = lower value.
Sequence of Nicotinamide N-methyltransferase (Homo sapiens) (P40261 whole entry, looked up): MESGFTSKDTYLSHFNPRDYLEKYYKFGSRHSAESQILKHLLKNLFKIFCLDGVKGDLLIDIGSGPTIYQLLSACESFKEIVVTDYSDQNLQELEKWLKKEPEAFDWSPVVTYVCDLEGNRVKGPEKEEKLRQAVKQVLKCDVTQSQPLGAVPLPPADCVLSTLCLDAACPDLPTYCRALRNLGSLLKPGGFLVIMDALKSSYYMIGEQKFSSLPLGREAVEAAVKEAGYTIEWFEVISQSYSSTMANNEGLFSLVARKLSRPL
In the case of `CC(C)(C=O)Cc1cc(C(C)(C)C)c(O)c(C(C)(C)C)c1`, the activity is -8.99%.

In the case of `Oc1ccc(C2CNCc3sccc32)cc1O` (stereo unspecified), the activity was -8.32%. Take `O=C(O)CC[C@@H](C(=O)O)N1C(=O)c2ccccc2C1=O`: the activity is -12.9%.

For the compound `O=C(c1cc(O)c(O)c([N+](=O)[O-])c1)c1ccccc1F`, the activity was -15.6%. The same measure, in the same setting: to `O=Nc1ccc2oc(=O)ccc2c1` belongs -0.856%.

For the compound `COc1cc(/C=C/C(=O)CC(=O)/C=C/c2ccc(O)c(OC)c2)ccc1O`, the activity is -4.44%. Same read-out and setting: under `CCOC(=O)N1CCN(/[N+]([O-])=N/Oc2ccc([N+](=O)[O-])cc2[N+](=O)[O-])CC1` stands -19%. Regarding `Fc1ccc(C(OCCCc2cnc[nH]2)c2ccc(F)cc2)cc1`, the activity is -23.2%. The same measure, in the same setting: to `O=[N+]([O-])c1ccc(CNc2nc(NCc3cccc(C(F)(F)F)c3)nc3nc[nH]c23)cc1` belongs -49.3% and -10.9%; to `CCN(CC)CCCCNc1ncc2cc(-c3c(Cl)cccc3Cl)c(NC(=O)NC(C)(C)C)nc2n1`, -17.4% and -14.9%. Take `COC1=C(OC)C(=O)c2ccccc2C1=O`: the activity was -23.6%. For the compound `CC(C)(C)c1ccc(S(=O)(=O)/C=C/C#N)cc1`, the activity was -4.25%. Same read-out and setting: under `COc1ccccc1CNCCCCCCNCCCCCCCCNCCCCCCNCc1ccccc1OC` stands -17.7%; under `COc1cc(OC)c(/C=C2/C(=O)Nc3ccccc32)c(OC)c1`, -28.2%; under `OCC1O[C@H]([S-])[C@H](O)[C@@H](O)[C@@H]1O.[Au+]` (stereo partly specified), -21.4%.

On to `Oc1ccccc1O`, for which the activity was -3.91%. Turning to `CN1CCc2cccc3c2C1Cc1ccc(O)c(O)c1-3` (stereo unspecified), the activity was found to be 0.623%. On the same count and under the same terms, to `O=C(O)CNC(=O)C(CS)Cc1ccccc1` (stereo unspecified) belongs 2.86%; to `COc1ccc(/C=C2\COc3ccc(C)cc3C2=O)cc1O`, -20.1%; to `N.N.N.N.N.N.N.N.N.N.N.N.N.N.O.O.[Ru+4].[Ru+5].[Ru+5]`, -45.3%.

For the next experiment, the target named is Phenylethanolamine N-methyltransferase (Homo sapiens) (UniProt P11086). The description is as above. Conditions: MTase-Glo luminescence, SAH detection, recombinant enzyme; measured here: PNMT max response; stronger effect = lower value.
Sequence of Phenylethanolamine N-methyltransferase (Homo sapiens) (P11086 whole entry, looked up): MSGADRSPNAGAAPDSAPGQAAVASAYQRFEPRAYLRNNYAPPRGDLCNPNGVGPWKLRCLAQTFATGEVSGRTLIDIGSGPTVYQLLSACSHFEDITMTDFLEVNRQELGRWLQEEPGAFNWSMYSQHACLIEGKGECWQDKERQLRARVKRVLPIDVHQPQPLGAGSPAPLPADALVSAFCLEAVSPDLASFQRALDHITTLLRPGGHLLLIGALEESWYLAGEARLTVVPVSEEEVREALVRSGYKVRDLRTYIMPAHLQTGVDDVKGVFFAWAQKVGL
As to `CC(C)(C=O)Cc1cc(C(C)(C)C)c(O)c(C(C)(C)C)c1`, the activity is -4.11%. For the compound `Oc1ccc(C2CNCc3sccc32)cc1O` (stereo unspecified), the activity came to 0.43%.

Regarding `O=C(O)CC[C@@H](C(=O)O)N1C(=O)c2ccccc2C1=O`, the activity is -4.01%.

Regarding `O=C(c1cc(O)c(O)c([N+](=O)[O-])c1)c1ccccc1F`, the activity is -23.2%. With `O=Nc1ccc2oc(=O)ccc2c1`, the activity stood at 5.38%. Same read-out and setting: under `COc1cc(/C=C/C(=O)CC(=O)/C=C/c2ccc(O)c(OC)c2)ccc1O` stands 9.5%. Take `CCOC(=O)N1CCN(/[N+]([O-])=N/Oc2ccc([N+](=O)[O-])cc2[N+](=O)[O-])CC1`: the activity was -3.94%.

Take `Fc1ccc(C(OCCCc2cnc[nH]2)c2ccc(F)cc2)cc1`: the activity is -0.346%. On the same count and under the same terms, to `O=[N+]([O-])c1ccc(CNc2nc(NCc3cccc(C(F)(F)F)c3)nc3nc[nH]c23)cc1` belongs -13.5% and 7.65%.

Regarding `CCN(CC)CCCCNc1ncc2cc(-c3c(Cl)cccc3Cl)c(NC(=O)NC(C)(C)C)nc2n1`, the activity was -6.92% and -0.98%. Still for that read-out and setting: under `COC1=C(OC)C(=O)c2ccccc2C1=O` stands -70.6%; under `CC(C)(C)c1ccc(S(=O)(=O)/C=C/C#N)cc1`, 5.53%. Turning to `COc1ccccc1CNCCCCCCNCCCCCCCCNCCCCCCNCc1ccccc1OC`, the activity came to 2.9%. Regarding `COc1cc(OC)c(/C=C2/C(=O)Nc3ccccc32)c(OC)c1`, the activity is -34.5%. On the same count and under the same terms, to `OCC1O[C@H]([S-])[C@H](O)[C@@H](O)[C@@H]1O.[Au+]` (stereo partly specified) belongs -1.84%; to `Oc1ccccc1O`, 8.37%; to `CN1CCc2cccc3c2C1Cc1ccc(O)c(O)c1-3` (stereo unspecified), 3.44%.

`O=C(O)CNC(=O)C(CS)Cc1ccccc1` (stereo unspecified): the activity worked out at 8.57%.

As for `COc1ccc(/C=C2\COc3ccc(C)cc3C2=O)cc1O`, the activity came to 4.48%.

On to `N.N.N.N.N.N.N.N.N.N.N.N.N.N.O.O.[Ru+4].[Ru+5].[Ru+5]`, for which the activity is -7.59%.

Test system in another experiment: not listed separately
The experiment in a line: NCATS anti-infectives library activity on HEK293 viability as a counter-qHTS vs the C. elegans viability qHTS (AID 1745854). Further: on the % scale 0 is the no-effect control and ±100 the full control effect. Conditions: HEK293 viability counter-screen; series mostly up to 41.8 µM. In short, it runs like this:
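HEK293 cells, 1500 per well, exposed 24 hr at 37C in 5% CO2 to compounds in a 1:5 titration, up to 41.7 uM final. Viability read as CellTiter-Glo luminescence after 10 min at room temperature.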
Background: In qHTS, concentration-response curves come from the screen itself.
Take `CC[C@@H](C)[C@H]1O[C@]2(CC[C@@H]1C)C[C@@H]1C[C@@H](C/C=C(\C)[C@@H](O[C@H]3C[C@H](OC)[C@@H](O[C@H]4C[C@H](OC)[C@@H](O)[C@H](C)O4)[C@H](C)O3)[C@@H](C)/C=C/C=C3\CO[C@@H]4[C@H](O)C(C)=C[C@@H](C(=O)O1)[C@]34O)O2`: the outcome was “inactive”. Still for that read-out and setting: under `COc1cc(/C=C/C(=O)CC(=O)/C=C/c2ccc(O)c(OC)c2)ccc1O` stands “inactive”; under `CCCCCCOc1ccccc1C(N)=O`, “inactive”. Same read-out and setting: under `CNc1ncnc2c1ncn2[C@@H]1O[C@H](CO)[C@@H](O)[C@H]1O` stands “inactive”. The same measure, in the same setting: to `CC(C(=O)O)c1ccc(C(=O)c2cccs2)cc1` (stereo unspecified) belongs “inactive”. For the compound `N=c1ccn2c(n1)O[C@H]1[C@H](O)[C@@H](CO)O[C@H]12`, the outcome is “inactive”.

The values above are taken from PubChem BioAssay (NCATS).
